# Assay outcomes: PubChem BioAssay, National Center for Advancing Translational Sciences (NCATS)
# A selection: hits, their analogues and other compounds. The true share with any hit is near 21%.
# IL-1B inflam inh = blocks inflammasome-driven IL-1 beta release | THP-1 LPS/ATP IL-1B secretion, AlphaLISA, 16 h; stronger effect = lower value | activity change, % at 57.5 µM | 360,000 tested, 4.7% active | AID 743279; in the data active = activity change below about -50%; inconclusive = mostly about -30% to -49%
#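 Secreted IL-1B measured by AlphaLISA bead assay after 16 h compound exposure of THP-1 cells; compounds (final up to 57.5 uM) added 1 h before LPS (250 ng/mL) and ATP (1.25 mM) stimulation; lower signal means less secretion.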
# RORgamma inh = blocks mouse ROR gamma transcriptional activity; Drosophila S2 Gal4-RORgamma UAS-luciferase reporter, 20 h; Potency, µM (doses to about 53.6 µM), actives largely listed as inhibitors; 310,000 tested, 5.4% active; note: nearly all actives have a fitted effect of over 60% in size
# Target sequence (P51450 whole entry, looked up, the tested form may be a part): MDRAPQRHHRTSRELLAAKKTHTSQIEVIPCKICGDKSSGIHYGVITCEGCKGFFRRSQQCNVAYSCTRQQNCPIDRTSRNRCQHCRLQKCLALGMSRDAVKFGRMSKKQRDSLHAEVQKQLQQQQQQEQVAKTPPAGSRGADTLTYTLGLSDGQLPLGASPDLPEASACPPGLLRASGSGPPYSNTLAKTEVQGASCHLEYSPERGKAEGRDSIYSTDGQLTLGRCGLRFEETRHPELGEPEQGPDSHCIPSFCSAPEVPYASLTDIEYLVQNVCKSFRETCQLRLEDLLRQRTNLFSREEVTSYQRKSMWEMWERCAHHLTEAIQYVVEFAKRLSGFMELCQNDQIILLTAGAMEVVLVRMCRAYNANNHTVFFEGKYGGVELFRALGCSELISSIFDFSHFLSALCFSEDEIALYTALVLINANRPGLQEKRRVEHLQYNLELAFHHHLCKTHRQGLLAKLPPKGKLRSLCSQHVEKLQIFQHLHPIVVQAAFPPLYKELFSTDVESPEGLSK
#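 ROR gamma transcriptional activity was tracked as Gal4-UAS luciferase output in stably transfected Drosophila Schneider cells, with compound added 1 hr before 700 uM copper sulfate induction and a 20 hr ambient-temperature incubation.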
# TDP1 cell CPT = DT40-hTDP1 cell growth loss with CPT | Potency, µM (titrated, usually from 46.2 µM), actives largely listed as inhibitors | 420,000 tested, 12% active | chicken DT40 Tdp1-/-;hTDP1 cells + 20 nM CPT, ATP luminescence, 48 h; note: nearly all actives have a fitted effect of over 55% in size
#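 Chicken DT40 Tdp1-/- cells stably complemented with human TDP1 were seeded at 400 cells/well in medium containing 20 nM camptothecin, exposed to pin-transferred compounds, and grown at 37 °C for at least 48 hr. Viability was read as ATP luminescence.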
# Gal4-VP16 FLuc = inhibits Gal4-VP16 luciferase reporter, ROR gamma counter-screen; 310,000 tested, 3.5% active; Drosophila S2 Gal4-VP16 UAS-luciferase, luminescence, 20 h; AID 2546; Potency, µM (titrated, usually from 53.6 µM), actives largely listed as inhibitors;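 note: Gal4-VP16 expression switched on by copper sulfate through the metallothionein promoter; nearly all actives have a fitted effect of over 50% in size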
# TDP1 cell noCPT = qHTS for Inhibitors of human tyrosyl-DNA phosphodiesterase 1 (TDP1): qHTS in cells in absence of CPT | DT40 Tdp1-/- hTDP1 cells, no CPT, ATP luminescence, 48 h | Potency, µM (top dose mostly 46.2 µM), hits mostly inhibitors | 420,000 tested, 15% active | AID 686978, 2013; note: nearly all actives have a fitted effect of over 55% in size
#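 Camptothecin absent (DMSO only). Human TDP1-complemented DT40 knockout cells, 400 cells/well, 37 °C for minimum 48 hr; ATP measured via CellTiter-Glo, 30 min dark incubation, luminescence.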
# ELG1 repair inh = ELG1-dependent DNA repair inhibition. HEK293T ELG1-luciferase reporter, luminescence, 16 h; DNA damage induced by 5-fluorouridine. AID 504467. Potency, µM (titrated, usually from 46.1 µM), most hits filed as inhibitors. 330,000 tested, 2.3% active; note: nearly all actives have a fitted effect of over 55% in size
#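 Reporter activity after DNA damage by 5-fluorouridine is monitored. Compound-treated cells incubate 16 hr at 37 °C, then ONE-Glo is added for 30 min before luminescence reading.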
# Hits are given with their value; – = inactive; ? = inconclusive; · = no result shown; ! = not active in a repeat; [ ] = remark or other dose. Unless noted, calls come from the whole dose curve; as a rule, active = well fitted curve in the direction sought with a large enough effect; inconclusive = small, poorly fitted or top-dose-only effect, or another doubt; inactive = no such curve, though single readings can be large; an effect the other way counts as inactive or inconclusive.
SMILES,IL-1B inflam inh,RORgamma inh,TDP1 cell CPT,Gal4-VP16 FLuc,TDP1 cell noCPT,ELG1 repair inh
Cc1ccc(S(=O)(=O)Nc2ccc(N(C)C)cc2)cc1,–,–,–,–[10 µM],?,–
COc1ccc(C(=O)NC(=S)Nc2ccc(S(N)(=O)=O)cc2)cc1,–,–,–,–,–,–
CC1CCN(CCOc2ccc(C(=O)c3ccccc3)cc2)CC1,–,–,16.4µM,–,?,–
CN(C(=O)COc1ccc(Br)cc1Cl)C1CCCCC1,-52,–,?,–,?,?
CNc1cc[n+](C)c2ccccc12,·,·,–,·,–,·
Cc1ccc2[nH]c(=O)c(C3C(C#N)=C(N)Oc4c3ccc3cccnc43)cc2c1 (stereo not given),?,–,21µM,–,21µM,?
CC(=O)c1ccc(NC(=S)NCCc2cccc(Cl)c2)cc1,–,18µM,?,?,?,?
COC(=O)C/C=C1\c2ccccc2C(OC)C1C (stereo not given),·,–[10 µM],·,–[10 µM],·,·
CC(C)C[C@H](NC(=O)[C@@H](O)[C@H](N)Cc1ccccc1)C(=O)O,·,–,–,–,22µM,·
COc1cc2ccccc2cc1C(=O)N1CCN(c2nc3c(C)cc(C)cc3s2)CC1,·,·,?,·,18µM,·
CC(C)C(=O)NC(=S)Nc1nnn(C)n1,–,14µM,–,?,–,–
COc1cc(CNC2CCCC2)cc(OC)c1OC,–,–,–,–,–,–
Cc1ccc(C)c(N2CCN(C(=O)c3cc4c(=O)n(Cc5cccs5)ccc4nc3C)CC2)c1,·,·,23µM,·,21µM,·
CCOC(=O)N1CCC(NC(=O)c2cc(COc3ccccc3SC)on2)CC1,–,–,3.7µM,–,1.5µM,–
COc1ccc(C(C)=O)cc1COc1nc(C)nc2ccccc12,–,–,–,–,–,–
COC1=C(C)C(=O)C2=C(C1=O)C1C3CC4=C(C(=O)C(OC)=C(C)C4=O)C(CNC(=O)C(C)=O)N3C(C#N)C(C2)N1C (stereo not given),-98.5,·,0.0411µM,·,0.0259µM,·
COc1ccccc1Nc1nnc(SCc2nnc(-c3cc(OC)c(OC)c(OC)c3)o2)s1,–,–,20.6µM,–,20.6µM,6.51µM
CCCC[C@@H]1CCCO[C@@](C(=O)NCc2ccc(S(C)(=O)=O)cc2)(C(F)(F)F)C1,·,–,·,–,·,·
COCCn1c(=O)c(-c2ccc(Cl)cc2)nc2cnc(Oc3ccc(OC)cc3)nc21,·,–,?,–,–,·
CN(Cc1ccccc1)C(=O)c1cccc(NC(=O)Cc2ccc(NC(=O)C3CCN(C(=O)c4ccccc4)CC3)cc2)c1,–,·,–,·,–,·
COc1cc(NC(=O)C2=C(N3CCOCC3)/C(=C\c3ccc(Cl)cc3Cl)CC2)cc(OC)c1OC,–,–,13µM,–,16µM,21µM
O=C(NCCOCCO)C(=O)Nc1c2c(nn1-c1ccc(F)cc1)CSC2,·,·,–,·,–,·
CC(C)(C)OC(=O)N1CCN(C(=O)c2ncn(Cc3ccccc3)c2C(=O)N2CCN(C(=O)OC(C)(C)C)CC2)CC1,–,·,–,·,–,–
CCOc1ccc(NC(=O)CSc2nnc(NC(=O)C3CC3)s2)cc1,–,?,–,–,–,–
CC(C)(Oc1ccc(Cl)cc1)C(=O)Nc1nnc2n1CCS2,·,·,?,·,18µM,·
SMILES,IL-1B inflam inh,RORgamma inh,TDP1 cell CPT,Gal4-VP16 FLuc,TDP1 cell noCPT,ELG1 repair inh
CCOc1cc(NC(=S)NCCOC)c(OCC)cc1NC(=O)c1ccco1,–,12.6µM,–,?,?,?
COc1ccc(CN2CC[C@H]3C=CC[C@@H](C(=O)Nc4ccccc4)[C@H]3C2=O)cc1OC,·,·,?,·,10µM!,·
CCCCn1c(N)c(N(Cc2ccccc2OC)C(=O)c2ccc([N+](=O)[O-])s2)c(=O)[nH]c1=O,–,·,?,·,18µM,–
Fc1ccc(-[n+]2nc(Nc3ccccc3)sc2-c2cccc(Cl)c2Cl)cc1,–,8.91µM,?,?,?,–
COCCN(C(=O)COC(=O)CCc1ccccc1)c1c(N)n(Cc2ccccc2)c(=O)[nH]c1=O,–,·,–,·,–,–
Cc1cc(C)n(CCCN2C(=O)c3cccc4cccc(c34)C2=O)n1,–,–,–,–[10 µM],?,?
COc1ccccc1C(=O)N/C(=C/c1ccc(Br)cc1)C(=O)N1CCCC1,–,–,26µM,–,21µM,?
Cc1nn2c(-c3ccco3)nnc2c2ccccc12,–,–,?,–,21µM,·
NC(=O)c1c(C(F)(F)F)cc(-c2ccccc2)nc1NCCO,–,–,–,–,–,?
COc1cccc(CN2C(=O)c3ccccc3Sc3ccc(C(=O)NCc4ccccc4)cc32)c1,·,·,–,·,–,·
COc1ccccc1NS(=O)(=O)c1cccc(C(=O)N/N=C/c2ccc(C)o2)c1,–,11.2µM,–,14.1µM,–,–
O=S(=O)(c1ccc2c(c1)OCCO2)N1CCC(c2nc3ccccc3[nH]2)CC1,–,–,?,–,?,?
Cc1[nH]n(-c2ccccc2)c(=O)c1N=Nc1ccccc1C(=O)O,–,–,?,–,?,–
N#Cc1ccc(C(=O)Nc2nnc(-c3ccco3)o2)cc1,–,1µM,?,3.2µM,6.5µM,16µM
CCCCSc1nc2c([nH]1)c(=S)n(C)c(=O)n2C,–,·,1.3µM,·,1.2µM,·
COc1cc(OC)cc(-c2nc(-c3cccc(C)c3)no2)c1,·,·,–,·,?,·
O=C(NCc1ccc(Cl)cc1)C1CCN(S(=O)(=O)c2cc([N+](=O)[O-])ccc2Cl)CC1,–,?,23µM,?,16µM,–
Cc1cc(C)nc(NC(=S)Nc2ccc(F)cc2F)c1,–,0.71µM,–,–,–,–
CC1CC(NC(=O)N(C)C)N(C)C(=O)N1 (stereo not given),–,–,–,–,–,–
CCOc1ccc(C2NC(=O)c3c(COC)cc(C)nc3N2Cc2ccccc2)cc1OC (stereo not given),·,·,–,·,–,·
O=C1NC(Cc2ccccc2)c2nc3cc(F)c(F)cc3c(=O)n2-c2cc3ccccc3cc21 (stereo not given),–,·,23µM,·,18µM,·
O=C(NCCC1=CCCCC1)c1cc(S(=O)(=O)N2CCCCC2)ccc1Cl,–,·,?,·,?,–
CCc1ccc(C2CC(c3cccc(OC)c3)n3nc(N)nc3N2)cc1 (stereo not given),–,–,?,–,?,–
CN(C)C(=O)Cn1cc(S(=O)(=O)Cc2ccccc2)c2ccccc21,–,–,–,–,–,–
